# According to PubChem BioAssay AID770 (SRMLSC, 2007):
# The campaign covered roughly 3,300 compounds. Fewer than 10 were called active.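 The calls were made as follows: active = growth inhibition above 90% in viable cell count at a single dose; inactive = growth inhibition below 90%.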 These entries were drawn from the full list.
# Test: HT29 colon tumor cell growth inhibition, primary screen, imaging, high content imaging, 24 h, CellTiter-Glo (AID 770);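 as to condensed nuclei: share of cells whose nuclear area falls below control median minus 1.5 SD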
# Settings: HT29 cell number by imaging, at 10 µM, stronger effect = higher value; for condensed nuclei: measured here: percent cells with condensed nuclei
# [1] = measured here: ATP CellTiter-Glo viability
SMILES,growth inhibition,growth inhibition [1] [%],condensed nuclei [%]
CCCCCCn1c(O)c(C=NC2CCN(Cc3ccccc3)CC2)c(=O)[nH]c1=O,3.03% (inactive),23.3,1.13
CCOc1ccccc1-n1c(O)c(C=Nc2c(C)n(C)n(-c3ccccc3)c2=O)c(=O)[nH]c1=O,100% (active),-85.3,5.62
C/C(Cl)=C/CC1(CN2CCCC2=O)C(=O)NC(=O)NC1=O,-10.6% (inactive),-8.34,2.87
C=CCOC(=O)C1=C(C)OC(N)=C(C#N)[C@@]12C(=O)N(CC(N)=O)c1ccccc12,19% (inactive),-1.1,5.52
c1ccc2c(c1)[nH]c1cnccc12,36.4% (inactive),17.6,3.43
CCCCCCn1c(O)c(C=Nc2c(C)n(C)n(-c3ccccc3)c2=O)c(=O)[nH]c1=O,-5.94% (inactive),-9.79,3.03
CN1CC[C@@]23CCCC[C@@H]2[C@@H]1Cc1ccc(O)cc13,-3.31% (inactive),-18.2,4.84
Cc1c(N=Cc2c(O)n(CCc3ccccc3)c(=O)[nH]c2=O)c(=O)n(-c2ccccc2)n1C,23.4% (inactive),16.4,7.53
Cn1c(O)c(C=NC2CCN(Cc3ccccc3)CC2)c(=O)n(C)c1=O,26.8% (inactive),3.87,6.67
Cc1c2ccncc2c(C)c2c1[nH]c1ccccc12,95.1% (active),46.4,18.1
